Source: PubChem (Pan Lab, Icahn School of Medicine at Mount Sinai)
ROC1-CUL1 inh: inhibitors of human ROC1-CUL1 ubiquitin ligase activity. hit rate 0.6% among 140,000. AID 1347404. P62877+Q13616. in vitro K48 di-Ub FRET, acceptor:donor ratio, 45 min. inhibition, % at 10 µM; in the data active = inhibition above about 25%
Target sequence (P62877 whole entry, looked up): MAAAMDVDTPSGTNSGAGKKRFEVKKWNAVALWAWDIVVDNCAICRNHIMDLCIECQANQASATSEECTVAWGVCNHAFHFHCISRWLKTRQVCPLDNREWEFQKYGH
Target sequence (Q13616 whole entry, looked up): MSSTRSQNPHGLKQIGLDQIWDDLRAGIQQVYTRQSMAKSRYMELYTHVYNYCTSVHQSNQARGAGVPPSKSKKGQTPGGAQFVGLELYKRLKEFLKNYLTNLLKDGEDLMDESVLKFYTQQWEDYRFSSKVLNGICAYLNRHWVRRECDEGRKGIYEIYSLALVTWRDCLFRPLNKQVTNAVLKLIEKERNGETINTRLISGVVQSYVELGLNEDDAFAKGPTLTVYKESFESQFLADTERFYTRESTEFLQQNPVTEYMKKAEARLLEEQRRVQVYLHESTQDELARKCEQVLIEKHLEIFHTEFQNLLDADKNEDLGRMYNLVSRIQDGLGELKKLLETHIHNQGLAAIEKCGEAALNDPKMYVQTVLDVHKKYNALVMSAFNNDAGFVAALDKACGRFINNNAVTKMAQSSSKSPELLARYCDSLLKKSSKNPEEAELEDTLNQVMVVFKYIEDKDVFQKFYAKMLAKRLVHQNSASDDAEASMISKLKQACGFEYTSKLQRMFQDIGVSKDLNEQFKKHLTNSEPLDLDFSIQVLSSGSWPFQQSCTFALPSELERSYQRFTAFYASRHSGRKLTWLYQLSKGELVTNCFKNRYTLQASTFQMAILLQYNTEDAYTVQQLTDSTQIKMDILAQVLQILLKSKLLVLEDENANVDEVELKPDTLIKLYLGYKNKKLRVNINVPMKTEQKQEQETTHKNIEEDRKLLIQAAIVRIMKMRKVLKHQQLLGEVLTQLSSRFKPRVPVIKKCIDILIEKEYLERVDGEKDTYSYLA
An asterisk follows results filed as active. The full list was thinned out, with hits kept by preference.

SMILES | ROC1-CUL1 inh
Cc1cc(OCCOc2ccc(Cl)cc2/C=C2\C(=O)NN(c3ccccc3)C2=O)ccc1Cl | 49*
Cc1cc(/C=C2/SC(=S)N(CC(=O)O)C2=O)c(C)n1-c1ccccc1 | 16
C1=NCCNc2ccccc2C=NCCNc2ccccc21 | 8
O=C(O)c1ccc2c(c1)C1C=CCC1C(c1cccc3ccccc13)N2 (stereo not given) | 95*
O=C1NN(c2ccc(I)cc2)C(=O)/C1=C\c1cccc(I)c1 | 4
O=C1S/C(=C\c2ccc(Sc3ccccc3)o2)C(=O)N1c1ccc(Cl)cc1 | -4
O=C1NC(=Nc2cccc(C(F)(F)F)c2)S/C1=C\c1c(F)cccc1Cl | 0
O=C(Nc1ccc(-c2cccc(F)c2)cc1)C1CCCN(C(=O)c2ccoc2)C1 (stereo not given) | 92*
Fc1ccc(C(=S)N2CCCCC2)cc1 | 8
COCCN(C)Cc1nc(Cc2ccccc2)no1 | -18
CCOC(=O)C1=C(C)N=c2s/c(=C/c3cc(I)c(OC)c(OC)c3)c(=O)n2C1c1ccc(N(C)C)cc1 (stereo not given) | 8
CN1C(=O)/C(=C/c2ccc(N3CCCC3)cc2)C(=O)NC1=S | 13
COC(=O)c1cccc(NC(=O)COc2ccc(-c3ccccc3)cc2)c1 | 2
Cc1ccc(NS(=O)(=O)c2ccc(NC(=O)c3ccc(Cl)cc3Cl)cc2)c(C)c1 | 5
CCOC(=O)C(C(C)=O)C1=C(Br)C(=O)C(=O)c2ccc(Br)cc21 (stereo not given) | 48*
CC1CCc2c(sc3nnn(Cc4cccc(C(=O)OC(C)C)c4)c(=O)c23)C1 (stereo not given) | -4
Fc1nc(F)c(Cl)c(Cc2c(Cl)c(F)nc(F)c2Cl)c1Cl | 9
O=C(Nc1ccc2nc(SCC(=O)N3CCOCC3)sc2c1)c1cccc(F)c1 | 4
O=C1NC(=S)N(c2ccc(Cl)cc2)C(=O)/C1=C\c1ccc(-c2cccc(C(=O)O)c2)o1 | 100*
CS(=O)(=O)Oc1ccc2c(-c3ccccc3C(=O)O)c3ccc(=O)c(I)c-3oc2c1I | 117*
CCOCCn1c(=O)c2c(nc3n(-c4ccccc4)c(C)c(C)n23)n(C)c1=O | -2
CCOC(=O)C1=C(C)N=c2s/c(=C\c3cc(Br)c(O)c(OC)c3)c(=O)n2C1c1ccc2c(c1)OCO2 (stereo not given) | 53*
O=C(Oc1ccc(-c2nc3ccccc3nc2-c2ccccc2)cc1)c1ccccc1 | -8
C1=CC2c3c(ccc4ccccc34)NC(c3cccc4ccccc34)C2C1 (stereo not given) | -6
CC(=O)N1c2ccccc2C2(O)N=C(C)SC12 (stereo not given) | 44*
SMILES | ROC1-CUL1 inh
O=C1NC(=O)N(c2ccc(Cl)cc2)C(=O)/C1=C\c1c2ccccc2cc2ccccc12 | 6
CN(C)c1ccc(/C=C2\N=C(c3ccccc3)N(NC(=O)c3ccccc3Br)C2=O)cc1 | 40*
CC/C(=N/NC(=O)c1cccnc1)c1ccc(Br)s1 | 8
CN(Cc1ccncn1)C(=O)c1csc2nc(-c3ccccc3)cn12 | -14
CC(NC(=O)c1ccc(Cl)c(Cl)c1)C1CCCO1 (stereo not given) | 0
CC(C)(C)OC(=O)NC(Cc1ccc(OCc2ccccc2)cc1)C(=O)NC(CCC(=O)OCc1ccccc1)C(N)=O (stereo not given) | -4
O=C(N/N=C/c1ccc(-c2cccc(C(=O)O)c2)o1)Nc1ccc(Cl)cc1 | 1
C=CCOc1ccc(/C=C2\C(=O)NC(=S)N(c3cccc(Cl)c3Cl)C2=O)cc1 | -2
COCC(=O)Oc1c(Sc2ccc(C)cc2)c(C)nn1C(C)(C)C | 59*
CC1=C(C#N)C(=O)N(CCc2ccccc2)C(=O)/C1=C/c1ccc(-c2ccc(S(N)(=O)=O)cc2)o1 | 26*
CCC1(C)Oc2ccc(NC(=O)c3ccccc3SC)cc2O1 (stereo not given) | 4
C=CCOc1ccc(/C=C2\SC(=Nc3ccccc3)NC2=O)cc1OCC | -3
CC(Oc1ccccc1)C(=O)Nc1nc2ccccc2s1 (stereo not given) | 3
COC(=O)CN1C(=O)S/C(=C/c2cc(Br)c(Sc3ccc(Cl)cc3)o2)C1=O | 4
O=C(OCCOc1ccccc1)c1ccc(-c2ccccc2)cc1 | 0
O=C1c2ccccc2C(=O)C1(O)O | 46*
OCc1ccccc1C#Cc1ccccc1 | 1
CN(C)c1cc[n+](Cc2ccccn2)cc1 | 0
C=CCn1c(SCC(=O)NCc2cccnc2)nc2sc3c(c2c1=O)CCCC3 | 10
O=C(COC(=O)c1ccc(NC(=O)c2ccc(Cl)cc2)cc1)c1cccc([N+](=O)[O-])c1 | 2
C=CCOc1ccc(/C=N/n2c(-c3ccccc3)n[nH]c2=S)cc1 | 1
Cc1cnc(NCCc2ccccn2)nc1-c1ccnn1C | -1
CCC(C)N1C(=O)S/C(=C/c2ccccc2Br)C1=O (stereo not given) | -10
COc1cccc(C(=S)NCS(=O)(=O)c2ccc(C)cc2)c1 | -5
COc1cc(CNC2CCCC2)cc(Cl)c1OC | 0
SMILES | ROC1-CUL1 inh
COC(=O)CN1C(=O)S/C(=C/c2ccc(Sc3nc4ccccc4[nH]3)o2)C1=O | -1
CC(C)c1nn2c(N)c(C=C3C=C(Br)C=CC3=O)c(=O)nc2s1 | 2
COc1ccc(NS(=O)(=O)c2ccc(NC(=S)NC(C)=O)cc2)cc1 | 5
Cc1cc(SC#N)ccc1NC(=O)CC1c2ccccc2Oc2ccccc21 | 2
Cc1cccc(N=c2scc(-c3ccc(Cl)cc3)n2CCO)c1 | 4
CCCCC(=Nc1ccccc1C)C1C(=O)CC(c2ccccc2)CC1=O (stereo not given) | 7
COc1ccc2ccc3c4ccccc4c(OC)cc3c2c1 | 1
CCOc1ccccc1/C=C1\SC(=Nc2cccc(Cl)c2C)NC1=O | 26*
O=C(COc1ccccc1-c1ccnn1-c1ccccc1)N/N=C/c1cc2ccccc2nc1Cl | -4
